Laboratory results reported in PubChem BioAssay AID1970 (National Center for Advancing Translational Sciences (NCATS), 2009).
Records with an inconclusive call do not appear. Active and inactive are the calls of the source. The call rests on the fitted dose curve; in most records, active means well fitted inhibition curve with a large enough effect; inconclusive means small, poorly fitted or top-dose-only effect; inactive means flat fitted curve, though single readings scatter.

molecular target: Dual specificity protein kinase CLK4 (Homo sapiens) (UniProt Q9HAZ1); assay: Confirmation Assay for Inhibitors of CDC-like Kinase 4 (Kinase-Glo Assay); details: recombinant Clk4, Kinase-Glo ATP depletion luminescence; series mostly up to 47.7 µM
Sequence (Q9HAZ1 whole entry, looked up): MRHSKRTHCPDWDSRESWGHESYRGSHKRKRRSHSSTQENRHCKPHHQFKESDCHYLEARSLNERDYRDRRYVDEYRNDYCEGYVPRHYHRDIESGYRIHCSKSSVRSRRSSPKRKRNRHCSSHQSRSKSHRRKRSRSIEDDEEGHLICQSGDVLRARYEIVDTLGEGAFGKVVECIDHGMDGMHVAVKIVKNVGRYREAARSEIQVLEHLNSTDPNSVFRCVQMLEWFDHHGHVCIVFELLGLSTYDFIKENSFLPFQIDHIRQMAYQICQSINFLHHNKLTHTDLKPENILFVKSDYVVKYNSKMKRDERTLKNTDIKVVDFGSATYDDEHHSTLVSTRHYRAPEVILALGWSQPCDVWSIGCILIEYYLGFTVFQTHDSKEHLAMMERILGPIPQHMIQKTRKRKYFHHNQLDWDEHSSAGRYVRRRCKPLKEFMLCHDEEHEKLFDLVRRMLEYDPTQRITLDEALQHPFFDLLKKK
How it was run: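 Read-out was Kinase-Glo luciferase luminescence of ATP left after 4.5 h room-temperature reaction. Final conditions: Clk4 25 nM, ATP 1 uM, RS peptide 100 uM, 25 mM Tris pH 7.5, 10 mM MgCl2, 0.5 mM EGTA, 2.5 mM DTT, 0.01% Triton X-100.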

Potency, active:
Cc1cccc(CNc2ncnc3ccc(-c4cccc(C)c4)cc23)c1 8910 nM
Cc1nc(CNc2ncnc3ccc(-c4ccoc4)cc23)cs1 232 nM
CN1CCCC1CCNc1ncnc2ccc(-c3ccc4c(c3)OCO4)cc12 (stereo not drawn) 923 nM
c1nc(N2CCC(N3CCCC3)CC2)c2cc(-c3ccc4c(c3)OCO4)ccc2n1 4630 nM
CCN(Cc1sccc1C)c1ncnc2ccc(-c3ccc4c(c3)OCO4)cc12 146 nM
Cc1nc(CSc2ncnc3ccc(-c4ccc5c(c4)OCO5)cc23)cs1 184 nM
Cc1cccc(-c2ccc3ncnc(NCc4cccs4)c3c2)c1 7080 nM
c1cncc(CNc2ncnc3ccc(-c4cccnc4)cc23)c1 7940 nM
Cc1nc(CN(C)c2ncnc3ccc(-c4ccc5c(c4)OCO5)cc23)cs1 33.6 nM
Cc1cccc(CNc2ncnc3ccc(-c4ccc5c(ccn5C)c4)cc23)c1 39800 nM
O=C(O)c1ccc(-c2ccc3ncnc(NCCc4cnc[nH]4)c3c2)o1 923 nM
Fc1c(-c2ccc3ncnc(NCc4cccs4)c3c2)ccc2c1OCO2 65.4 nM
Cc1occc1-c1ccc2ncnc(NCc3ncc[nH]3)c2c1 463 nM
Cc1occc1CNc1ncnc2ccc(-c3ccc4c(c3)OCO4)cc12 47.5 nM
Cc1ccc(CNc2ncnc3cc(-c4ccc5c(c4)OCO5)ccc23)o1 5980 nM
Cc1ccc(CNc2ncnc3ccc(-c4ccoc4)cc23)o1 519 nM
Cc1cccc(CNc2ncnc3ccc(-c4cccnc4)cc23)c1 3550 nM
Cc1nc(C)c(-c2ccc3ncnc(NCCc4cnc[nH]4)c3c2)s1 3680 nM
CCOC(=O)c1ccc(-c2ccc3ncnc(NCc4csc(C)n4)c3c2)o1 654 nM
c1csc(CNc2ncnc3cc(-c4ccc5c(c4)OCO5)ccc23)c1 11900 nM
Clc1ccccc1-c1ccc2ncnc(NCc3cccnc3)c2c1 10000 nM
FC1(F)Oc2ccc(-c3ccc4ncnc(NCc5cccs5)c4c3)cc2O1 18400 nM
Cc1nc(CNc2ncnc3ccc(-c4ccc5c(c4)OCO5)cc23)cs1 47.5 nM
c1cncc(CNc2ncnc3ccc(-c4ccoc4)cc23)c1 631 nM
CN(Cc1nccs1)c1ncnc2ccc(-c3ccc4c(c3)OCO4)cc12 37.7 nM
CCOC(=O)c1ccoc1-c1ccc2ncnc(NCc3ncc[nH]3)c2c1 10400 nM
Cc1cccc(CNc2ncnc3ccc(-c4ccc5c(c4)OCO5)cc23)c1 112 nM
c1nc(NCCc2cnc[nH]2)c2cc(-c3ccoc3)ccc2n1 412 nM
Cc1csc(CNc2ncnc3ccc(-c4ccc5c(c4)OCCO5)cc23)c1 447 nM
CC(Nc1ncnc2ccc(-c3ccc4c(c3)OCO4)cc12)c1ccco1 (stereo not drawn) 119 nM
Cc1cccc(-c2ccc3ncnc(NCc4cc(C)cs4)c3c2)c1 14100 nM
Cc1csc(CNc2ncnc3ccc(-c4ccc5c(c4)OCO5)cc23)c1 141 nM
c1csc(CNc2ncnc3ccc(-c4ccc5c(c4)OCO5)cc23)c1 45.8 nM
